From PubChem BioAssay (EPA / NIEHS) come the findings set out here.

Inconclusive results are not listed. Activity calls are given as the source filed them. The calls were made as follows, unless noted: active = hit-call score of the fitted dose curve at least 0.9, where 1 is the maximum; inactive = score below 0.9.

Read-out in assay [1]: Human Leukocyte Antigen - DR isotype (HLADR), HLA-DRA (gene 3122)
In words: BSK_3C_HLADR: BioMAP Diversity Plus: 3C Assay for Human Leukocyte Antigen - DR isotype (HLADR) Biomarker Activity (AID 2283019).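 As to outcome: ELISA of cell-surface HLA-DR on HUVEC 24 h after dosing.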 As to conditions: primary human endothelial cells (HUVEC); actives raise or lower the signal. The procedure, abridged: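 HUVEC, 3C stimulation, 24 h post-dose; HLA-DR by ELISA; bidirectional curve fit vs DMSO baseline; gain or loss of signal scored.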

Read-out in assay [2]: Interleukin-8 (IL8), CXCL8 (gene 3576)
In words: BSK_3C_IL8: BioMAP Diversity Plus: 3C Assay for Interleukin-8 (IL8) Biomarker Activity (AID 2283020). As to conditions: primary human endothelial cells (HUVEC); actives raise or lower the signal. A digest of the protocol:
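Human vascular endothelial cells (umbilical vein) in the 3C system; IL-8 level detected by ELISA at 24 h post-dose, with DMSO as baseline.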

Read-out in assay [3]: Monokine induced gamma interferon (MIG), CXCL9 (gene 4283)
In words: BSK_3C_MIG: BioMAP Diversity Plus: 3C Assay for Monokine induced gamma interferon (MIG) Biomarker Activity (AID 2283021).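 As to AC50: MIG protein level measured by immunoassay in the treated endothelial cultures.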 As to conditions: primary human endothelial cells (HUVEC); actives raise or lower the signal. A digest of the protocol:
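After 24 h of treatment, human umbilical vein endothelial cultures (3C system) had their MIG biomarker level determined by ELISA, with DMSO serving as negative control.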

The target in assay [4] is human Vitamin D Receptor (VDR), VDR (gene 7421) (UniProt P11473). In words: ATG_VDR_TRANS: Attagene TRANS-FACTORIAL HepG2 Assay for human Vitamin D Receptor (VDR) (AID 2283022; active = hit-call score of the fitted dose curve at least 0.9, where 1 is the maximum). A digest of the protocol: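 RT-PCR/capillary electrophoresis read-out of reporter mRNA induction in transiently transfected HepG2; 24 h dosing; chimeric NR-Gal4 (TRANS format); gain-of-signal fit against DMSO baseline.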
Sequence of human Vitamin D Receptor (VDR), VDR (gene 7421) (P11473 whole entry, looked up, the tested form may be a part): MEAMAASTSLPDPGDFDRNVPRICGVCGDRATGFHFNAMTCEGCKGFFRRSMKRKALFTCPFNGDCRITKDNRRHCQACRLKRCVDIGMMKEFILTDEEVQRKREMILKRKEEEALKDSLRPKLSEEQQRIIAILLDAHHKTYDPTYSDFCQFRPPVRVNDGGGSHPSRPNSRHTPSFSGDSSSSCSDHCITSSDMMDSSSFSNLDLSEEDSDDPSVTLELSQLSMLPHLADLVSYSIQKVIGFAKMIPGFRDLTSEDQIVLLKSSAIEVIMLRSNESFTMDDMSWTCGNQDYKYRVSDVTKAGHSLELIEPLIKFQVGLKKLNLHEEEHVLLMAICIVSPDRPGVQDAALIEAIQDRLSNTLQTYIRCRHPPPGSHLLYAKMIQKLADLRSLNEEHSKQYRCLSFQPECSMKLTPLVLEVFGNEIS

Assay [5] in a line: BSK_3C_SRB: Viability Assessment in the BioMAP Diversity Plus: 3C Assay (AID 2283023).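 Also: fitted both ways against DMSO so a hit may be signal rise or drop.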 As to conditions: primary human endothelial cells (HUVEC). The procedure, abridged: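 HUVEC, 24 h post-dose; 10% TCA fix, 0.1% SRB stain, A560 nm. Bidirectional curve fit vs DMSO negative control.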
Read-out in assay [6]: Matrix Metallopeptidase 1 (MMP1), MMP1 (gene 4312)
In words: BSK_BE3C_MMP1: BioMAP Diversity Plus: BE3C Assay for Matrix Metallopeptidase 1 (MMP1) Biomarker Activity (AID 2283024). As to conditions: primary human bronchial epithelial cells; actives raise or lower the signal. A digest of the protocol:
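Dose cells, wait 24 h, run MMP1 ELISA; cells are human bronchial epithelial primaries. Both increases and decreases relative to DMSO counted.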

Assay [7] in a line: BSK_3C_Vis: BioMAP Diversity Plus: 3C Assay for Morphology Visualization (AID 2283025).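 Also: fitted both ways so gain or loss versus DMSO counts.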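 As to AC50: light microscopy image of cell morphology used as background control.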 As to conditions: primary human endothelial cells (HUVEC). A digest of the protocol:
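Endothelial cells from human umbilical vein were treated with test chemicals for 24 h and inspected by light microscopy for changes in cell conformation.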

Read-out in assay [8]: Pselectin, SELP (gene 6403)
The assay is described as follows: BSK_4H_Pselectin: BioMAP Diversity Plus: 4H Assay for Pselectin Biomarker Activity (AID 2283026). As to conditions: primary human endothelial cells (HUVEC); actives raise or lower the signal. A digest of the protocol:
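Human vascular endothelium from umbilical vein; P-selectin measured by ELISA at 24 h post-dose, with cytotoxicity checked by sulforhodamine B total-protein staining in parallel cultures (0.1% SRB after 10% TCA fixation, read at 560 nm).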

Assay [9] is described as follows: BSK_4H_SRB: Viability Assessment in the BioMAP Diversity Plus: 4H Assay (AID 2283027).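 Also: cells exposed to compound for 24 h before staining.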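 As to AC50: curves fitted both ways versus DMSO so AC50 may be loss or gain.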 The note with it: primary human endothelial cells (HUVEC). The procedure, abridged: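 Human umbilical vein endothelial cells, 24 h after chemical dosing; total protein measured by 0.1% sulforhodamine B staining after 10% TCA fixation, read at 560 nm. Bidirectional fitting against DMSO.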

Assay [10] can be described thus: BSK_BE3C_SRB: Viability Assessment in the BioMAP Diversity Plus: BE3C Assay (AID 2283028).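 As to AC50: fitted both ways so AC50 may mark signal gain or loss versus DMSO.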 As to conditions: primary human bronchial epithelial cells. A digest of the protocol: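 Primary human bronchial epithelium; chemical dosing, 24 h; 10% TCA fix, 0.1% SRB stain, A560; bidirectional fit vs DMSO baseline.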

In the case of `CCOP(=S)(OCC)Oc1nc(Cl)n(C(C)C)n1`, the outcome in [1], in [2], in assay [3], in assay [4], in assay [5] and in [6] was inactive. Moreover, the outcome in [7], in assay [8], in [9] and in assay [10] was inactive.

`CCNP(=S)(OC)O/C(C)=C/C(=O)OC(C)C` (stereo not drawn): the outcome in assay [1], in assay [2], in assay [3], in assay [5], in assay [6] and in [7] was inactive. The outcome in assay [8], in assay [9] and in [10] was inactive.

With `COCc1cnc(C2=NC(C)(C(C)C)C(=O)N2)c(C(=O)O)c1` (stereo not drawn), the result in [1], in assay [2], in [3], in [4], in assay [5] and in assay [6] was inactive. Besides, the outcome in [7], in [8], in [9] and in assay [10] was inactive.

As for `CC1(C)CCC(=Cc2ccc(Cl)cc2)C1(O)Cn1cncn1` (stereo not drawn), the values for the half-maximal activity concentration (AC50) in [1] and in assay [9] were 5.3 µM (active) and 0.803 µM (active), respectively. In addition, the outcome in assay [2], in [3], in assay [4], in [5], in assay [6] and in [7] was inactive. The result in [8] and in [10] was inactive.

For the compound `N#Cc1c(Cl)cccc1Cl`, the AC50 – broadly, the concentration giving half of the maximal activity seen – in assay [1] is 3.97 µM (active). Besides, the result in [2], in [3], in assay [5], in assay [6], in assay [7] and in assay [8] was inactive. The outcome in [9] and in assay [10] was inactive.

`CC(C)N1C(=O)c2ccccc2NS1(=O)=O`: the result in assay [1], in assay [2], in [3], in assay [4], in assay [5] and in assay [6] was inactive. Moreover, the outcome in assay [7], in [8], in assay [9] and in [10] was inactive.

Consider `CC(C)Nc1nc(Cl)nc(NC(C)C)n1`, for which the outcome in assay [1], in assay [2], in assay [3], in [4], in assay [5] and in assay [6] was inactive. Also, the result in [7], in assay [8], in assay [9] and in assay [10] was inactive.

For `CC(C)Oc1cccc(NC(=O)c2ccccc2C(F)(F)F)c1`, the result in [1], in [2], in assay [3], in assay [6], in assay [7] and in [8] was inactive. The result in assay [9] and in [10] was inactive. The AC50 in assay [5] is 11.6 µM (active).

Consider `COC(=O)NS(=O)(=O)c1ccc(N)cc1`, for which the outcome in assay [1], in assay [2], in [3], in [5], in [6] and in [7] was inactive. Moreover, the outcome in assay [8], in [9] and in assay [10] was inactive.

With `COc1cc(Cl)c(OC)cc1Cl`, the result in assay [1], in [2], in assay [3], in assay [5], in assay [6] and in assay [7] was inactive. Besides, the result in assay [8] and in assay [10] was inactive. In [9], the concentration at half-maximal activity (AC50) was 3.09 µM (active).

For the compound `CCOc1cc(C(C)(C)C)ccc1C1COC(c2c(F)cccc2F)=N1` (stereo not drawn), the AC50 in [1] was 29.8 µM (active); in assay [2], 23.9 µM (active); in assay [3], 32.1 µM (active); in [5], 15.1 µM (active); in assay [6], 10.3 µM (active); in assay [7], 22 µM (active). Moreover, the AC50 in assay [8] is 22.2 µM (active); in assay [9], 27.6 µM (active); in [10] it was 20 µM (active). In addition, the outcome in [4] was inactive.

For `CCN(CC)c1nc(C)cc(OP(=S)(OC)OC)n1`, the result in assay [1], in assay [2], in assay [3], in assay [4], in assay [7] and in [8] was inactive. The outcome in assay [9] and in [10] was inactive. Also, the figures for the AC50 in assay [5] and in assay [6] were 29.4 µM (active) and 20 µM (active), respectively.

`CN/C(=N\[N+](=O)[O-])NCc1cnc(Cl)s1`: the result in assay [1], in assay [2], in assay [3], in assay [4], in assay [5] and in [6] was inactive. In addition, the outcome in assay [7], in assay [8], in [9] and in assay [10] was inactive.

Regarding `CC(C)NC(=O)N1CC(=O)N(c2cc(Cl)cc(Cl)c2)C1=O`, the outcome in [1], in assay [2], in assay [3], in [5], in [6] and in [7] was inactive. The result in [8], in assay [9] and in [10] was inactive.

For the compound `O=C1C2CC=CCC2C(=O)N1SC(Cl)(Cl)Cl` (stereo not drawn), the AC50 in assay [1] is 36.7 µM (active); in assay [6], 12.1 µM (active); in assay [7] it was 39 µM (active); in [8], 23.9 µM (active). In addition, the result in assay [2], in assay [3], in assay [5], in assay [9] and in [10] was inactive.

On to `Cn1c(-c2ccccc2)cc(-c2ccccc2)[n+]1C`, for which the AC50 is 2.89 µM (active) in assay [1], 9.8 µM (active) in [7] and 1.65 µM (active) in assay [9]. Also, the result in [2], in assay [3], in assay [4], in [5], in [6] and in [8] was inactive. For the same compound, the result in assay [10] was inactive.

Regarding `CCOc1nc(C(Cl)(Cl)Cl)ns1`, in [1], the AC50 is 13.8 µM (active). For the same compound, the outcome in assay [2], in [3], in assay [4], in assay [5], in assay [6] and in assay [7] was inactive. For the same compound, the outcome in assay [8], in [9] and in assay [10] was inactive.

Regarding `CS(=O)(=O)c1cc(C(F)(F)F)ccc1C(=O)c1cnoc1C1CC1`, the result in [1], in assay [2], in assay [3], in [4], in assay [5] and in [6] was inactive. Besides, the result in [7], in assay [8], in assay [9] and in [10] was inactive.

`CC1(C)CON(Cc2ccccc2Cl)C1=O`: the result in assay [1], in assay [2], in assay [3], in assay [4], in assay [5] and in assay [6] was inactive. The result in [7], in assay [8], in assay [9] and in assay [10] was inactive.

For the compound `OC(c1ccc(Cl)cc1)(c1ccc(Cl)cc1)C(Cl)(Cl)Cl`, the AC50 in [1] was 12 µM (active); in assay [2] it was 15.3 µM (active); in assay [3], 30.3 µM (active); in [5], 21.2 µM (active); in assay [6] it was 34.1 µM (active); in assay [7] it was 16.3 µM (active). In addition, the AC50 was 17.3 µM (active) in [8], 28.6 µM (active) in [9] and 12.9 µM (active) in [10]. Moreover, in assay [4], the compound was called inactive.
